Assay results taken from PubChem BioAssay (NCI).
About 83,000 compounds went through this panel and 20% of them were active in at least one assay; those are over-represented in the sample as a whole.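 Growth was measured after 48 h exposure to one concentration of compound in 96-well plates. Values under 10 count as active.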 The source made the active and inactive calls.

The molecules below were run on HOP-92 NSCLC (assay: NCI-60 one-dose screen, 48 h (100 = growth as untreated, 0 = no growth, -100 = all killed)). Settings: 10 µM unless noted.

Row | Structure (SMILES) | growth
1 | COC(=O)c1sccc1-c1cc(O)c(C(=O)Nc2ccccc2)s1 | 97.9% (inactive)
2 | O=C(C1=Cc2cc3ccccc3n2Cc2cnnn21)c1ccc(F)cc1 | 102% (inactive)
3 | Cc1cccc(N2C(=O)/C(=C/C(Cl)=C/c3ccc([N+](=O)[O-])cc3)SC2=S)c1C | -28.1% (active)
4 | CS(=O)/C(C#N)=C\C=C\c1cccc(Cl)c1 (stereo not given) | -5.77% (active)
5 | CCOC(=O)/C=C1\S/C(=N\Nc2cc(=O)[nH]c3ccc(Br)cc23)N(c2ccccc2)C1=O | 81.5% (inactive)
6 | Cc1ccc2nc(-c3ccc(C(=O)N/N=C/c4ccc([N+](=O)[O-])cc4)cc3)[nH]c2c1 | 91.9% (inactive)
7 | COc1ccc(/C=C/C(c2cc(OC)c(OC)c(OC)c2)n2cncn2)cc1O (stereo not given) | 48% (inactive)
8 | CCCCCCCCCCCCCCCCCCOc1ccccc1CC(=O)NCC[N+](C)(C)C | -5.43% (active)
9 | CCOC(=O)c1c(C)nc2ccccc2c1/C=C/c1ccc(F)cc1 | 42.1% (inactive)
10 | N#Cc1c(-c2ccccc2)cc(-c2ccccc2)n(CCCCC(=O)NO)c1=O | 15.7% (inactive)
11 | COc1cc(Cc2cc(OC)c(O)c(OC)c2)cc(OC)c1O | 89.6% (inactive)
12 | COc1cc(/C=C/c2cc(/C=C/c3ccc(O)c(OC)c3)n(C(=O)Nc3ccc(Cl)cc3)n2)ccc1O | -4.7% (active)
13 | NS(=O)(=O)c1ccc(C(=O)NN2C(=O)c3ccccc3C2=O)cc1 | 107% (inactive)
14 | CS(=O)(=O)c1ccc(-c2nc3ccccc3n2CC(=O)N/N=C/c2ccccc2)cc1 | 96.3% (inactive)
15 | CCn1cc(C(=O)N/N=C/c2cccc(F)c2)c(=O)c2cc(F)c(N3CCNC(C)C3)c(F)c21 (stereo not given) | 51.2% (inactive)
16 | CCCC(=O)NC(c1ccc2c(c1)OCO2)c1cc(Cl)c2cccnc2c1O (stereo not given) | 39.4% (inactive)
17 | O=C(c1cccc(N2CCOCC2)n1)c1c[nH]c2ccccc12 | 92.8% (inactive)
18 | Cc1cc(C(=O)CCCC(=O)c2cc(C)c(O)c(C)c2)cc(C)c1O | 82.9% (inactive)
19 | O=C(/C=C/c1ccccc1)c1cccc2ccccc12 | 47.3% (inactive)
20 | CNC(=O)c1cc(Oc2ccc3c(c2)sc2nc(-c4ccc(NC(=O)[C@@H](NC(=O)OC)C(C)C)cc4)cn23)ccn1 | 61.7% (inactive)

Row | Structure (SMILES) | growth
21 | FC(F)(F)c1[nH]ncc1-c1nc2ccc3[nH]ncc3c2c2c1CCCC2 | 31.2% (inactive)
22 | COC(=O)c1ccc2c(c1)c1c(C)c3cnccc3c(C)c1n2C | -16.6% (active)
23 | CC1=C2[C@@H](CC1)[C@]1(C)O[C@@](C3CCNCC3)(C[C@H]1OC(=O)CO)[C@H]2OC(=O)/C=C/c1ccccc1 | 71.8% (inactive)
24 | CCOC(=O)CC1CSC(N/N=C/c2ccc(F)c(Br)c2)=N1 (stereo not given) | 105% (inactive)
25 | O=C1/C(=C/c2cccc(Br)c2)COc2ccc(O)cc21 | 46% (inactive)
26 | O=C(Cn1nc(-c2cccc3ccccc23)ccc1=O)NCc1cccc(Cl)c1 | 26.3% [50 µM] (inactive)
27 | COc1cc(O)c2c(=O)c3c(CC=C(C)C)cc(OC)c(O)c3oc2c1 | 80.8% (inactive)
28 | Nc1ccc(Br)cc1C(F)(F)F | 104% (inactive)
29 | O=C(Nc1ccc(Oc2cccc(Cl)c2)c(Cl)c1)c1cccnn1 | 84.4% (inactive)
30 | COc1cccc(-c2cn3nc(-c4cn(C)c5ccccc45)sc3n2)c1 | 81.8% (inactive)
31 | c1ccc(-c2c(-c3ccccc3)[n+](Cc3ccc4ccccc4c3)cn2Cc2ccc3ccccc3c2)cc1 | -83.9% (active)
32 | COc1ccc(C2[C@@H](c3ccccc3)C(=O)N2c2cc(OC)c(OC)c(OC)c2)cc1F (stereo not given in full) | 28.1% (inactive)
33 | CC(C)CCC[C@@H](C)[C@H]1CC[C@H]2[C@@H]3CC=C4c5sc(Nc6cc(C(F)(F)F)cc(C(F)(F)F)c6)nc5CC[C@]4(C)[C@H]3CC[C@]12C | 79% (inactive)
34 | Nc1cc(C(=O)O)cc(-n2c(O)c(C=C3N=c4ccccc4=N3)sc2=S)c1 | 81.6% (inactive)
35 | COc1cccc(CNc2c3ccccc3nc3ccccc23)c1OC | -2.4% (active)
36 | Clc1ccc(Nc2ncc(Cc3cccc(Cl)c3Cl)s2)cc1 | 89% (inactive)
37 | CCOC(=O)c1cnn(CC(C)O)c1NC(=O)NCc1cccc(F)c1 (stereo not given) | 68% (inactive)
38 | C=C1C(=O)O[C@@H]2C3C(=C(C)CC[C@@H]12)CC1O[C@]13C (stereo not given in full) | 102% [6.75 µM] (inactive)
39 | CCOC(=O)C1=C(c2ccccc2)N=C2N(c3ccccc3)N=C(C(C)=O)N2C1c1ccc(F)cc1 (stereo not given) | 93.3% (inactive)
40 | CCCOC(=O)Nc1nc2ccc(SCC)cc2s1 | 96.1% (inactive)

Each molecule was assayed on NCI-H522 lung in the same assay as above. Settings: 10 µM unless noted.

Row | Structure (SMILES) | growth
41 | COC(=O)c1sccc1-c1cc(O)c(C(=O)Nc2ccccc2)s1 | 90.9% (inactive)
42 | O=C(C1=Cc2cc3ccccc3n2Cc2cnnn21)c1ccc(F)cc1 | 91.3% (inactive)
43 | Cc1cccc(N2C(=O)/C(=C/C(Cl)=C/c3ccc([N+](=O)[O-])cc3)SC2=S)c1C | -29.3% (active)
44 | CS(=O)/C(C#N)=C\C=C\c1cccc(Cl)c1 (stereo not given) | -9.88% (active)
45 | CCOC(=O)/C=C1\S/C(=N\Nc2cc(=O)[nH]c3ccc(Br)cc23)N(c2ccccc2)C1=O | 31.4% (inactive)
46 | Cc1ccc2nc(-c3ccc(C(=O)N/N=C/c4ccc([N+](=O)[O-])cc4)cc3)[nH]c2c1 | 95.1% (inactive)
47 | COc1ccc(/C=C/C(c2cc(OC)c(OC)c(OC)c2)n2cncn2)cc1O (stereo not given) | 13% (inactive)
48 | CCCCCCCCCCCCCCCCCCOc1ccccc1CC(=O)NCC[N+](C)(C)C | 7.44% (active)
49 | CCOC(=O)c1c(C)nc2ccccc2c1/C=C/c1ccc(F)cc1 | 53.8% (inactive)
50 | N#Cc1c(-c2ccccc2)cc(-c2ccccc2)n(CCCCC(=O)NO)c1=O | 19.3% (inactive)
51 | COc1cc(Cc2cc(OC)c(O)c(OC)c2)cc(OC)c1O | 56.5% (inactive)
52 | COc1cc(/C=C/c2cc(/C=C/c3ccc(O)c(OC)c3)n(C(=O)Nc3ccc(Cl)cc3)n2)ccc1O | -4.94% (active)
53 | NS(=O)(=O)c1ccc(C(=O)NN2C(=O)c3ccccc3C2=O)cc1 | 99.5% (inactive)
54 | CS(=O)(=O)c1ccc(-c2nc3ccccc3n2CC(=O)N/N=C/c2ccccc2)cc1 | 79.1% (inactive)
55 | CCn1cc(C(=O)N/N=C/c2cccc(F)c2)c(=O)c2cc(F)c(N3CCNC(C)C3)c(F)c21 (stereo not given) | -29.8% (active)
56 | CCCC(=O)NC(c1ccc2c(c1)OCO2)c1cc(Cl)c2cccnc2c1O (stereo not given) | 13.8% (inactive)
57 | O=C(c1cccc(N2CCOCC2)n1)c1c[nH]c2ccccc12 | 88.3% (inactive)
58 | Cc1cc(C(=O)CCCC(=O)c2cc(C)c(O)c(C)c2)cc(C)c1O | 91.1% (inactive)
59 | O=C(/C=C/c1ccccc1)c1cccc2ccccc12 | 17.2% (inactive)
60 | CNC(=O)c1cc(Oc2ccc3c(c2)sc2nc(-c4ccc(NC(=O)[C@@H](NC(=O)OC)C(C)C)cc4)cn23)ccn1 | 43.6% (inactive)

Row | Structure (SMILES) | growth
61 | FC(F)(F)c1[nH]ncc1-c1nc2ccc3[nH]ncc3c2c2c1CCCC2 | -16.9% (active)
62 | COC(=O)c1ccc2c(c1)c1c(C)c3cnccc3c(C)c1n2C | -65.1% (active)
63 | CC1=C2[C@@H](CC1)[C@]1(C)O[C@@](C3CCNCC3)(C[C@H]1OC(=O)CO)[C@H]2OC(=O)/C=C/c1ccccc1 | 83.6% (inactive)
64 | CCOC(=O)CC1CSC(N/N=C/c2ccc(F)c(Br)c2)=N1 (stereo not given) | 86.2% (inactive)
65 | O=C1/C(=C/c2cccc(Br)c2)COc2ccc(O)cc21 | 18.9% (inactive)
66 | O=C(Cn1nc(-c2cccc3ccccc23)ccc1=O)NCc1cccc(Cl)c1 | 17.1% [50 µM] (inactive)
67 | COc1cc(O)c2c(=O)c3c(CC=C(C)C)cc(OC)c(O)c3oc2c1 | -12.9% (active)
68 | Nc1ccc(Br)cc1C(F)(F)F | 103% (inactive)
69 | O=C(Nc1ccc(Oc2cccc(Cl)c2)c(Cl)c1)c1cccnn1 | 73.6% (inactive)
70 | COc1cccc(-c2cn3nc(-c4cn(C)c5ccccc45)sc3n2)c1 | 67.6% (inactive)
71 | c1ccc(-c2c(-c3ccccc3)[n+](Cc3ccc4ccccc4c3)cn2Cc2ccc3ccccc3c2)cc1 | -85.8% (active)
72 | COc1ccc(C2[C@@H](c3ccccc3)C(=O)N2c2cc(OC)c(OC)c(OC)c2)cc1F (stereo not given in full) | -34.2% (active)
73 | CC(C)CCC[C@@H](C)[C@H]1CC[C@H]2[C@@H]3CC=C4c5sc(Nc6cc(C(F)(F)F)cc(C(F)(F)F)c6)nc5CC[C@]4(C)[C@H]3CC[C@]12C | 101% (inactive)
74 | Nc1cc(C(=O)O)cc(-n2c(O)c(C=C3N=c4ccccc4=N3)sc2=S)c1 | 92.7% (inactive)
75 | COc1cccc(CNc2c3ccccc3nc3ccccc23)c1OC | 40.1% (inactive)
76 | Clc1ccc(Nc2ncc(Cc3cccc(Cl)c3Cl)s2)cc1 | 80.2% (inactive)
77 | CCOC(=O)c1cnn(CC(C)O)c1NC(=O)NCc1cccc(F)c1 (stereo not given) | 66% (inactive)
78 | C=C1C(=O)O[C@@H]2C3C(=C(C)CC[C@@H]12)CC1O[C@]13C (stereo not given in full) | -52.3% [6.75 µM] (active)
79 | CCOC(=O)C1=C(c2ccccc2)N=C2N(c3ccccc3)N=C(C(C)=O)N2C1c1ccc(F)cc1 (stereo not given) | 97.3% (inactive)
80 | CCCOC(=O)Nc1nc2ccc(SCC)cc2s1 | 65.6% (inactive)
